IL-1B inflam inh = inflammasome signaling inhibition, IL-1 beta readout. activity change, % at 57.5 µM. THP-1 LPS/ATP IL-1B secretion, AlphaLISA, 16 h; stronger effect = lower value. 360,000 tested, 4.7% active; in the data active = activity change below about -50%; inconclusive = mostly about -30% to -49%
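THP-1 cells pretreated 1 hr with compounds (up to 57.5 uM final), then stimulated with LPS (250 ng/mL final) plus ATP (1.25 mM final); secreted IL-1B measured by AlphaLISA after 16 hr, decreased signal indicating inhibition.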
HT1080-NT tox = kills 2HG-producing HT-1080-NT fibrosarcoma cells; 360,000 tested, 1.6% active; HT-1080-NT fibrosarcoma viability, CellTiter-Glo ATP luminescence, 48 h; Potency, µM (series often up to 46.1 µM), without a hit: top-dose activity, negative = less viability, most hits filed as cytotoxic;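 also: NT is the 2HG producing partner of a matched IDH1 knockdown line; potency is read from the fitted curve at half-maximal effect; 0% = DMSO-treated cells and -100% = media-only wells without cells; nearly all actives have a fitted effect of over 55% in size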
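Viability by CellTiter-Glo luminescence after 48 h compound exposure at 37C of HT-1080-NT cells (750/well, RPMI, 5% FBS). % activity scaled between DMSO wells and medium-only wells, then curve-fitted and categorized by curve class.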
KB-3-1 tox = KB-3-1 parental cell cytotoxicity. AID 1347075. KB-3-1 viability, CellTiter-Glo ATP luminescence, 72 h. 400,000 tested, 1.4% active. Potency, µM (titrated, usually from 46.1 µM), usual class: cytotoxic; also: potency is read from the fitted curve at half-maximal effect; nearly all actives have a fitted effect of over 60% in size
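Cytotoxicity measured as CellTiter-Glo luminescence after 72 h at 37 C. Compound titrations were pinned onto drug-naive KB-3-1 parental adenocarcinoma cells grown in DMEM with 10% FBS, and normalized data fitted to concentration-response curves.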
HT1080 IDH1KD tx = toxicity to HT-1080 IDH1 knockdown cells (counter line); 360,000 tested, 2% active; AID 686971; HT-1080 IDH1 knockdown viability, ATP luminescence, 48 h; Potency, µM (top dose mostly 46.1 µM), inactives show top-dose activity, negative = toxicity, hits mostly cytotoxic;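 also: potency is read from the fitted curve at half-maximal effect; 0% = DMSO wells and -100% = cell-free medium wells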
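Viability of IDH1-knockdown HT-1080 fibrosarcoma cells was assessed by CellTiter-Glo after 48 h at 37 °C with titrated compound; concentration-effect curves were classified by fit quality and response size.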
KB-V1 MDR tox = kills drug-selected multidrug resistant KB-V1 cells; KB-V1 MDR cells viability, CellTiter-Glo, 72 h; Potency, µM (titrated, usually from 46.1 µM), most hits filed as cytotoxic; 400,000 tested, 3.4% active; also: potency is read from the fitted curve at half-maximal effect; nearly all actives have a fitted effect of over 60% in size
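Compound-treated KB-V1 multidrug-resistant cells, 72 h, 37 degrees C; viability by CellTiter-Glo. Fitted qHTS curves give the values.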
* = called active by the depositor; i = inactive; ? = inconclusive; · = no result given; [ ] = remark or other dose. A selection: hits, their analogues and other compounds. The true share with any hit is near 8.8%. Unless noted, calls follow the shape of the dose curve; as a rule, active = well fitted curve in the direction sought with a large enough effect; inconclusive = small, poorly fitted or top-dose-only effect, or another doubt; inactive = no such curve, though single readings can be large; an effect the other way counts as inactive or inconclusive. Unless noted, % is scaled to controls: 0 for no effect and ±100 for the full control effect.

SMILES | IL-1B inflam inh | HT1080-NT tox | KB-3-1 tox | HT1080 IDH1KD tx | KB-V1 MDR tox
CCOC(=O)N1CCN(CCC(=O)Nc2cccc(F)c2)CC1 | · | · | i | · | i
CC(C)CNC(=O)c1ccccc1NC(=O)c1ccc(CSc2ccccc2)cc1 | -3.0 | 3.1% | i | -0.3% | 13µM*
Nc1ccccc1SC(CC(=O)c1ccccc1)c1ccc([N+](=O)[O-])cc1 (stereo not drawn) | ? | -8.8% | 20.6µM* | ? | i
O=C(c1ccc(S(=O)(=O)N2CCCCCC2)cc1)N1CCN(c2ccccc2)CC1 | -16.2 | 4.6% | i | 10.3% | i
CSc1ccccc1C(=O)NCCOc1cccc(C)c1 | -90.9* | -1.8% | i | -6.1% | ?
CCCCCc1ccc(OCCCC[n+]2ccc(C)cc2)c(CCCCC)c1 | -99.8* | 6.51µM* | 5.8µM* | 6.51µM* | i
CCOC(=O)c1c(C)[nH]c(C(=O)COC(=O)CNS(=O)(=O)c2ccc(C)cc2)c1C | 13.6 | -2.4% | i | 0.1% | 4.61µM*
O=C(Nc1ccccc1N1CCOCC1)C1CCN(S(=O)(=O)c2ccccc2F)CC1 | -1.0 | 19.6% | i | 13.5% | 8.2µM*
C=CCc1c(C)nc(-c2ccccc2)nc1N/N=C(\C)c1ccc(N)cc1 | 0.0 | 0.0% | ? | 0.5% | 23.1µM*
Cc1cc(C)c(NC(=O)CCN2CCCCC2)c(C)c1 | · | · | i | · | i
CCOC(=O)c1c(C)[nH]c(C(=O)CN2C(=O)NC(C)(c3ccc4ccccc4c3)C2=O)c1C (stereo not drawn) | -26.3 | ? | i | ? | 10.3µM*
Cc1ccc(C(=O)NC(=S)Nc2cccc3c(C)cc(C)nc23)cc1 | 12.4 | -20.5% | ? | -21.0% | 14.6µM*
CCN=C1NN=C(c2c[nH]c3ccccc23)CS1 | -105.7* | -24.4% | i | -15.6% | i
COc1ccc(CCC(=O)Nc2cc([N+](=O)[O-])ccc2OC)cc1 | 5.3 | 13.4% | i | -5.3% | 20.6µM*
CC(OC(=O)c1cc2sccc2n1C)C(=O)NCC1CCCO1 (stereo not drawn) | 11.8 | ? | i | -4.8% | i
COc1ccc(Br)cc1C(=O)Nc1ccccc1N1CCN(C(=O)c2ccccc2)CC1 | -63.0* | -8.5% | i | -21.5% | ?
O=C(C[n+]1ccc(C(=O)c2ccccc2)cc1)Nc1cccc([N+](=O)[O-])c1 | -6.9 | -17.3% | i | -20.4% | i
Cc1cccc2c1-c1sc(C(=O)NCCCN3CCN(c4ccccc4F)CC3)cc1CO2 | · | · | i | · | i
CCCCc1ccc(NC2=NCC(=O)N2CCc2ccccc2)cc1 | ? | ? | ? | 25.9µM* | ?
Nc1nc(N)c2sc3nc4c(cc3c2n1)CCC4 | 0.0 | -11.1% | i | -2.0%[9.24 µM] | 20.6µM*
O=C(CCSCCc1ccccn1)Nc1ccc(Cl)cc1 | · | · | i | · | ?
Cc1ccc(C(=O)NCCSc2ccccc2)cc1S(=O)(=O)Nc1ccccc1 | ? | -13.7% | i | ? | i
CCOC(=O)c1c(C)[nH]c(C)c1C(=O)CSc1nnc(-c2ccco2)n1Cc1ccccc1 | -2.4 | 1.1% | ? | 1.0% | i
O=C(CCl)c1ccc2c(c1)CCN2C(=O)C1CCCCC1 | -103.2* | 23.1µM* | ? | ? | i
COc1ccc(-c2nnc(SCc3nnc(-c4ccccc4)o3)n2-c2ccccc2)cc1 | 31.3 | -19.8% | i | ? | ?
O=C(Nc1cc(S(=O)(=O)N2CCOCC2)ccc1N1CCCCC1)c1ccc(Cl)cc1 | -5.4 | -0.1% | i | -1.8% | i

Compound activity deposited in PubChem by National Center for Advancing Translational Sciences (NCATS).
